Among the data in PubChem BioAssay (NCATS) are max response and Potency values, retold here.

Each structure is given as a SMILES string. “And” between values parts separate entries of the source, which are not always exact repeats. Equal entries are not always repeated. Records with an inconclusive call do not appear. A number with no mark means an inactive call. The source made the active and inactive calls. Calls come from the whole dose curve; as a rule, active = well fitted inhibition curve with a large enough effect; inconclusive = small, poorly fitted or top-dose-only effect; inactive = flat fitted curve, though single readings scatter.
% is set by controls: 0 for no effect and ±100 for the full control effect; potency is the fitted concentration of half-maximal effect.

This assay has as its system KB-3-1. Kind of assay: Cytotoxic Profiling of Annotated Libraries Using Quantitative High-Throughput Screening (AID 1296008). Note: nearly all actives have a fitted effect of over 60% in size. Conditions: Five cell lines viability, CellTiter-Glo ATP luminescence, 48-72 h; max response: active compounds read low. In a few lines: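 Cells exposed to compounds for 48 or 72 hr at 37 degrees Celsius. Viability read as ATP-coupled luminescence with CellTiter-Glo after 10 min at room temperature.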
In general terms: In ATP-based viability assays light output follows the ATP content of the culture.
In the case of `C=CCN(C1=NCCN1)c1c(Cl)cccc1Cl`, the max response is 1.74%.
Turning to `CC(=O)OO`, the max response is 2.94%.
As to `CN[C@H]1C[C@@H](N)[C@H](O)[C@@H](O[C@@H]2O[C@H](CO)[C@H](O)[C@@H]3OC4(O[C@H]23)O[C@H](C(N)CO)[C@H](O)[C@H](O)[C@H]4O)[C@@H]1O` (some centres undefined), the max response was -7% and 5.21%.
Consider `Cc1ccccc1-n1c(C)nc2ccccc2c1=O`, for which the max response was -2.74% and -4.4%.
With `CN1CCCC(=C(c2cccs2)c2cccs2)C1`, the max response is -14.6%.
Consider `ClC1=C(Cl)[C@]2(Cl)[C@@H]3[C@H]4C[C@H]([C@@H]5O[C@H]45)[C@@H]3[C@@]1(Cl)C2(Cl)Cl`, for which the max response is -3.16%.
With `ClC(Cl)(Cl)Cl`, the max response is -1.06%.
For the compound `S=C(S)N1CCNCC1`, the max response was 7.2%.
In the case of `[S]=[Sb](=[S])[S][Sb](=[S])=[S]`, the max response was 2.26%.
Regarding `O=P(O)(O)C(Cl)(Cl)P(=O)(O)O`, the max response is -7.13%.
On the same count and under the same terms, the value for `CCCCCl` was -7.35%.
Regarding `CCC(C)(S(=O)(=O)CC)S(=O)(=O)CC`, the max response is -12.7%.
As for `Oc1cc(Cl)c(Cl)cc1Cl`, the max response was 0.226%.
The same measure, in the same setting: the value for `CCN(CC)C(=O)/C(Cl)=C(\C)OP(=O)(OC)OC` was -1.44%; that for `O=C(O)C(Cl)(Cl)Cl` was -15.3%.
Take `COc1ccc2c3c1O[C@H]1[C@@H](O)C=C[C@H]4[C@@H](C2)NCC[C@@]341`: the max response is 2.68% and -3.7%.
Still for that read-out and setting: the result for `CC(=O)O[C@H]1CC[C@@]2(C)C(=CC[C@@H]3[C@@H]2CC[C@]2(C)C(=O)CC[C@@H]32)C1` reads -3.08%; that for `C[C@@H](Cc1ccccc1)N(C)C`, 9.66%; that for `COCC(C)N(C(=O)CCl)c1c(C)csc1C` (centres undefined), -0.17%.
In the case of `O=C1OC2(c3cc(Br)c(O)cc3Oc3c2cc(Br)c(O)[c]3[Hg])c2ccccc21` (centres undefined), the max response was 6.88%.
For `N#CN`, the max response was -5.54%.
Take `CCCC(C)C1(CC)C(=O)NC(=O)NC1=O` (centres undefined): the max response is -12.9%.
As for `CCN(CC)C(=O)N[C@H]1C[C@@H]2c3cccc4[nH]cc(c34)C[C@H]2N(C)C1`, the max response was -7.12%.
Same read-out and setting: the value for `Cn1sc(Cl)cc1=O` was -13.7%.
In the case of `O=c1[nH]c(=O)n(Cl)c(=O)n1Cl`, the max response was 7.09%.
For `CC(=O)O[C@H]1C[C@H](O[C@H]2[C@@H](O)C[C@H](O[C@H]3[C@@H](O)C[C@H](OC4CC[C@@]5(C)[C@H](CC[C@@H]6[C@@H]5CC[C@]5(C)[C@@H](C7=CC(=O)OC7)CC[C@]65O)C4)O[C@@H]3C)O[C@@H]2C)O[C@H](C)[C@H]1O[C@@H]1O[C@H](CO)[C@@H](O)[C@H](O)[C@H]1O` (some centres undefined), the Potency is 206 nM (active).
For `[2H]C([2H])([2H])[C@H](N)Cc1ccccc1`, the max response is 2.04%.
`CCON=O`: the max response is -2.91%.
With `O=C(OCCN1CCCCC1)C(O)(c1ccccc1)c1ccccc1`, the max response was 1.68%.
For `O=C(C[C@@H]1NCCC[C@H]1O)Cn1cnc2cc(Br)c(Cl)cc2c1=O`, the max response is -0.356%.
With `CC(=O)OC1CN2CCC1CC2` (centres undefined), the max response was 4.86%.
Turning to `CN(C)CCCCCCN(C)C` (tested in a mixture with another compound), the max response was 0.743%.
For the compound `COC(=O)[C@@H]1[C@H]2CC[C@@H](C[C@H]1OC(=O)c1ccccc1)N2C`, the max response is 0.336%.
In the case of `S=C=S`, the max response is -1.39%.
